{"source": "PubChem BioAssay (Tox21)", "key": {"[1]": {"experiment": "qHTS assay to identify small molecule antagonists of the estrogen related receptor (ERR) signaling pathway from Tox21 library - cell viability counter screen (AID 1224834); also: nearly all actives have a fitted effect of over 30% in size", "outline": "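ERR cells, 2,000/well; 6 h settle at 37 C/5% CO2; pin-tool compound transfer in DMSO; 17.5 h at 37 C; CellTiter-Fluor, 30 min; fluorescence intensity.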"}, "[2]": {"biological_target": "Luciferin 4-monooxygenase (Photinus pyralis) (UniProt P08659)", "sequence (P08659 whole entry, looked up)": "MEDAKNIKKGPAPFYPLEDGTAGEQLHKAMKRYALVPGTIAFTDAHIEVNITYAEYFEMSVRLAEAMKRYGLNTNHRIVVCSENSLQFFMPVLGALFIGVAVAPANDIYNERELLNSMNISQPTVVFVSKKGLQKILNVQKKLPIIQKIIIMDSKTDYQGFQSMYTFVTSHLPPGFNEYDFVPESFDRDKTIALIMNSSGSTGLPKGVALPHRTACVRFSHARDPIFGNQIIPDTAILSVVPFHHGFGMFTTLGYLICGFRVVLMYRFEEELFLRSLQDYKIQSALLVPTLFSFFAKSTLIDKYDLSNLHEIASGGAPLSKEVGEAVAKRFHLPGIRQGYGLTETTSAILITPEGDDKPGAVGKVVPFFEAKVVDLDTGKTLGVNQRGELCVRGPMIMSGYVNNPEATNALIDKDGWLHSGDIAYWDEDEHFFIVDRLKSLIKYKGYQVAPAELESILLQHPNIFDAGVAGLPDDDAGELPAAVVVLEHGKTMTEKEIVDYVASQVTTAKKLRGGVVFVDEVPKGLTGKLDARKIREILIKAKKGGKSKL", "experiment": "qHTS assay to identify small molecule inhibitors of firefly luciferase (AID 1224835); also: nearly all actives have a fitted effect of over 25% in size; also: potency is read from the fitted curve at half-maximal effect", "outline": "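Quantitative HTS format; KM concentrations of both substrates. Purified P. pyralis FLuc activity quantified from luminescence images.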"}, "[3]": {"experiment": "qHTS assay to identify small molecule agonists of the constitutive androstane receptor (CAR) signaling pathway - cell viability counter screen (AID 1224836); also: series mostly up to about 92 µM; nearly all actives have a fitted effect of over 45% in size", "outline": "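HepG2-CYP2B6-hCAR, 2500 cells/well, 4 h pre-incubation; cpd 15 conc + PK11195 0.75 uM final; 23 h, 37 C/5% CO2; CellTiter-Fluor, fluorescence.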"}, "[4]": {"experiment": "qHTS assay to identify small molecule antagonists of the constitutive androstane receptor (CAR) signaling pathway - cell viability counter screen (AID 1224837); also: series mostly up to about 92 µM; nearly all actives have a fitted effect of over 45% in size", "outline": "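Viability was measured with CellTiter-Fluor in a HepG2 line carrying stably transfected hCAR and a CYP2B6-2.2kb construct. Cells were exposed for 23 hr at 37 C to 15 compound concentrations with 50 nM CITCO as agonist.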"}, "[5]": {"experiment": "qHTS assay to identify small molecule antagonists of the estrogen related receptor signaling pathway with the pleiotropic PPARgamma coactivator (PGC) from Tox21 10K library - cell viability counter screen (AID 1224840; active = well fitted cell-killing curve with a large enough effect in the repeat runs, not every such curve was filed as active; also: nearly all actives have a fitted effect of over 40% in size)", "outline": "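Multiplexed viability counter screen in the PGC/ERR cell line: cells treated with DMSO-dissolved compounds for 17.5 hours at 37 C, then viability measured as CellTiter-Fluor fluorescence.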"}, "[6]": {"biological_target": "Nuclear receptor subfamily 1 group I member 3 (Homo sapiens) (UniProt Q14994)", "sequence (Q14994 whole entry, looked up)": "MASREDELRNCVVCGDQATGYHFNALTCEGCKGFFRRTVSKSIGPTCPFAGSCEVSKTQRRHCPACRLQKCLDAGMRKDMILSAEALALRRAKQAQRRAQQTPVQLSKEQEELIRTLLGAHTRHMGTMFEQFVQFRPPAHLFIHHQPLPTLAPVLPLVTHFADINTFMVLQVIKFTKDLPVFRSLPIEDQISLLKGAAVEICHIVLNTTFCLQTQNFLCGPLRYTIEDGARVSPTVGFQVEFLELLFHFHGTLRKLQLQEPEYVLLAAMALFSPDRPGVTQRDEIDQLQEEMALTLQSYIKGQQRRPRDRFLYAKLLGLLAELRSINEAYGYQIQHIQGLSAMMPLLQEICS", "experiment": "qHTS assay to identify small molecule agonists of the constitutive androstane receptor (CAR) signaling pathway (AID 1224839); also: series mostly up to about 92 µM; nearly all actives have a fitted effect of over 15% in size", "outline": "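HepG2-CYP2B6-hCAR cells, 2500/well, 4 h pre-incubation; compounds 15 conc.; PK11195 0.75 uM final; 24 h, 37 C/5% CO2; ONE-Glo luciferase read.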"}, "[7]": {"experiment": "qHTS assay to identify small molecule antagonists of the estrogen related receptor signaling pathway with the pleiotropic PPARgamma coactivator (PGC) from Tox21 10K library (AID 1224841; call rule not given here; also: series mostly up to about 92 µM; actives are mostly falling curves and most rising ones were filed inactive; nearly all actives have a fitted effect of over 50% in size)", "outline": "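Steps: plate 2,000 PGC/ERR cells per well; incubate 6 h at 37 C with 5% CO2; transfer compounds from DMSO stocks by pin tool; incubate 18 h at 37 C; add One-Glo; measure luminescence 30 min later.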"}, "[8]": {"experiment": "qHTS assay to identify small molecule agonists of the estrogen related receptor signaling pathway with the pleiotropic PPARgamma coactivator (PGC) from Tox21 10K library (AID 1224842); also: nearly all actives have a fitted effect of over 15% in size", "outline": "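PGC/ERR reporter cells (NTP line) were seeded 2,000 per well, rested 6 h at 37 C/5% CO2, then pin-dosed with compounds in DMSO for 18 h at 37 C; luciferase read by One-Glo luminescence after 30 min at room temperature.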"}}, "note": "Inconclusive results are not listed. Where a call stands in place of a potency, no number is given. The source made the active and inactive calls. Unless noted, calls follow the shape of the dose curve; as a rule, active = well fitted curve in the direction sought with a large enough effect in the repeat runs; inconclusive = weak or mixed curves; inactive = no such curve, though single readings can be large; an effect the other way counts as inactive or inconclusive."}
{"smiles": "CC1=CC(O)CC(C)(C)C1", "note": "(stereo not drawn)", "values": [{"measurement": "Potency", "setting": "[1]", "result": "inactive"}, {"measurement": "Potency", "setting": "[2]", "result": "inactive"}, {"measurement": "Potency", "setting": "[3]", "result": "inactive"}, {"measurement": "Potency", "setting": "[4]", "result": "inactive"}, {"measurement": "Potency", "setting": "[5]", "result": "inactive"}]}
{"smiles": "CC(=O)Nc1ccc(N)cc1", "values": [{"measurement": "Potency", "setting": "[1]", "result": "inactive"}, {"measurement": "Potency", "setting": "[2]", "result": "inactive"}, {"measurement": "Potency", "setting": "[3]", "result": "inactive"}, {"measurement": "Potency", "setting": "[4]", "result": "inactive"}, {"measurement": "Potency", "setting": "[5]", "result": "inactive"}]}
{"smiles": "O=C(/C=C/c1ccccc1)OCCCc1ccccc1", "values": [{"measurement": "Potency", "setting": "[1]", "result": "inactive"}, {"measurement": "Potency", "setting": "[2]", "result": "17.8 µM (active)"}, {"measurement": "Potency", "setting": "[3]", "result": "inactive"}, {"measurement": "Potency", "setting": "[4]", "result": "inactive"}, {"measurement": "Potency", "setting": "[6]", "result": "inactive"}, {"measurement": "Potency", "setting": "[5]", "result": "inactive"}, {"measurement": "Potency", "setting": "[7]", "result": "inactive"}, {"measurement": "Potency", "setting": "[8]", "result": "inactive"}]}
{"smiles": "C=CC(C)(O)CCCC(C)CCCC(C)CCCC(C)C", "note": "(stereo not drawn)", "values": [{"measurement": "Potency", "setting": "[1]", "result": "inactive"}, {"measurement": "Potency", "setting": "[2]", "result": "inactive"}, {"measurement": "Potency", "setting": "[3]", "result": "inactive"}, {"measurement": "Potency", "setting": "[4]", "result": "inactive"}, {"measurement": "Potency", "setting": "[6]", "result": "inactive"}, {"measurement": "Potency", "setting": "[5]", "result": "inactive"}, {"measurement": "Potency", "setting": "[7]", "result": "inactive"}, {"measurement": "Potency", "setting": "[8]", "result": "inactive"}]}
{"smiles": "CCOC(=O)c1ccccc1OC", "values": [{"measurement": "Potency", "setting": "[1]", "result": "inactive"}, {"measurement": "Potency", "setting": "[2]", "result": "inactive"}, {"measurement": "Potency", "setting": "[3]", "result": "inactive"}, {"measurement": "Potency", "setting": "[4]", "result": "inactive"}, {"measurement": "Potency", "setting": "[6]", "result": "inactive"}, {"measurement": "Potency", "setting": "[5]", "result": "inactive"}, {"measurement": "Potency", "setting": "[7]", "result": "inactive"}]}
{"smiles": "CC(=O)Nc1ccccc1C", "values": [{"measurement": "Potency", "setting": "[1]", "result": "inactive"}, {"measurement": "Potency", "setting": "[2]", "result": "inactive"}, {"measurement": "Potency", "setting": "[3]", "result": "inactive"}, {"measurement": "Potency", "setting": "[4]", "result": "inactive"}, {"measurement": "Potency", "setting": "[6]", "result": "inactive"}, {"measurement": "Potency", "setting": "[5]", "result": "inactive"}, {"measurement": "Potency", "setting": "[7]", "result": "inactive"}]}
{"smiles": "CC(CCc1ccc2c(c1)OCO2)NN", "note": "(stereo not drawn)", "values": [{"measurement": "Potency", "setting": "[1]", "result": "inactive"}, {"measurement": "Potency", "setting": "[2]", "result": "inactive"}, {"measurement": "Potency", "setting": "[3]", "result": "inactive"}, {"measurement": "Potency", "setting": "[4]", "result": "inactive"}, {"measurement": "Potency", "setting": "[6]", "result": "inactive"}, {"measurement": "Potency", "setting": "[5]", "result": "inactive"}]}
{"smiles": "O=C(O)c1cccnc1C(=O)O", "values": [{"measurement": "Potency", "setting": "[1]", "result": "inactive"}, {"measurement": "Potency", "setting": "[2]", "result": "inactive"}, {"measurement": "Potency", "setting": "[3]", "result": "inactive"}, {"measurement": "Potency", "setting": "[4]", "result": "inactive"}, {"measurement": "Potency", "setting": "[5]", "result": "inactive"}]}
{"smiles": "NCC1CCCC(CN)C1", "note": "(stereo not drawn)", "values": [{"measurement": "Potency", "setting": "[1]", "result": "inactive"}, {"measurement": "Potency", "setting": "[2]", "result": "inactive"}, {"measurement": "Potency", "setting": "[3]", "result": "inactive"}, {"measurement": "Potency", "setting": "[4]", "result": "inactive"}, {"measurement": "Potency", "setting": "[6]", "result": "inactive"}, {"measurement": "Potency", "setting": "[5]", "result": "inactive"}, {"measurement": "Potency", "setting": "[7]", "result": "inactive"}, {"measurement": "Potency", "setting": "[8]", "result": "inactive"}]}
{"smiles": "Nc1nccs1", "values": [{"measurement": "Potency", "setting": "[1]", "result": "inactive"}, {"measurement": "Potency", "setting": "[2]", "result": "inactive"}, {"measurement": "Potency", "setting": "[3]", "result": "inactive"}, {"measurement": "Potency", "setting": "[5]", "result": "inactive"}]}
